Bioassay records from PubChem.
TROY NFkB inh: inhibitors of TROY-driven NF-kB signaling, primary screen, Q293 LMP1-TROYcd cells, NF-kB luciferase, uHTS | hit rate 0.98% among 360,000 | Q293 LMP1-TROYcd NF-kB luciferase reporter, 4 h | inhibition, % at 10 µM;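 active = compounds whose plate-normalised and pattern-corrected inhibition of the luciferase reporter signal at the single screening dose is 50% or more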
EWS-Fli block: EWS/Fli-driven NR0B1 reporter inhibitors, primary screen, A673 cells, NR0B1 luciferase, luminescence, MLPCN library. hit rate 0.67% among 350,000. inhibition, % at 12.6 µM. viability-normalised;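 active = mean inhibition of at least 50% after viability correction, with every replicate also passing that limit; inconclusive = mean reaches 50% but only one of two replicates passes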;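 note: firefly luciferase signal divided by Alamar Blue viability fluorescence both relative to DMSO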
TWEAK-Fn14 inh: inhibitors of TWEAK-Fn14 signaling, primary screen, luciferase reporter cells, uHTS | hit rate 2% among 360,000 | AID 1159606, 2016 | inhibition, % at 10 µM | TWEAK-stimulated Fn14 reporter cells, luciferase luminescence, 8 h; in the data active = inhibition above about 50%
LMP1 NFkB inh: EBV LMP1-driven NF-kappaB luciferase reporter inhibitors, primary screen, cell-based, luminescence, single point. hit rate 0.69% among 350,000. AID 504558, 2011. LMP1-induced NF-kappaB luciferase reporter cells. inhibition, % at 12.5 µM; in the data active = inhibition above about 41%; inconclusive = no clear call, values can overlap the other calls
LGR2 inh: inhibitors of bursicon-induced LGR2 CRE-luciferase signal, primary screen, cell-based, HEK293, CRE-luciferase reporter, bursicon stimulation. bursicon-stimulated, 4 h. hit rate 0.35% among 380,000. inhibition, % at 9.99 µM;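 active = drop in luminescence signal, shown as inhibition above about 50% in the replicate tests, limit read from the data, passing the limit was not always enough; inconclusive = probably only some replicates passing the limit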;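 note: agonist challenge used bursicon conditioned medium at about half maximal strength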
Numbers stand for hits; – = inactive; ? = inconclusive; · = not tested or not shown. The list is not random: actives were taken first. Their share in the collection is about 2.5%.

SMILES | TROY NFkB inh | EWS-Fli block | TWEAK-Fn14 inh | LMP1 NFkB inh | LGR2 inh
C/C(=N\NC(=O)c1cc2ccccc2cc1O)c1cccs1 | – | – | 53 | – | –
COc1ccc(NS(=O)(=O)c2ccc(N/N=C(\C)c3ccncc3)c([N+](=O)[O-])c2)cc1 | – | – | 73.9 | – | –
O=C(CSc1nnc(-c2ccc(Cl)cc2)n1Cc1ccco1)Nc1ccc2c(c1)OCCO2 | 52.1 | · | – | – | ·
CC1CCc2nc(NC(=O)C3COc4ccccc4O3)sc2C1 (configuration not stated) | 82 | – | 96 | – | ·
COc1ccc(-c2cnc3c(c2)C(=O)N([C@H](C)CO)C[C@@H](C)[C@@H](CN(C)C(=O)C2CCCCC2)O3)cc1 | · | – | · | · | –
CCNC(=O)N(CC)C[C@H]1N[C@@](Cc2ccccc2)(C(=O)OC)[C@H]2C(=O)N(C)C(=O)[C@@H]12 | – | – | – | 65 | ·
O=C(C[C@@H]1CC[C@@H](NC(=O)CCN2CCCCC2)[C@@H](CO)O1)NCc1ccc(Cl)c(Cl)c1 | · | – | · | · | –
Cc1ccc(NC(=O)c2cc3ccccc3oc2=O)cc1S(=O)(=O)N(C)C | 90 | · | 102 | 64 | ·
O=C(OCC(=O)N1CCc2ccccc21)c1ccccc1F | – | – | – | – | –
COc1ccc(NC(=O)Nc2ccc3c(c2)[C@@H]2C[C@H](CC(=O)N[C@@H](C)c4ccccc4)O[C@H](CO)[C@@H]2O3)cc1 | · | – | · | · | –
Cn1cnc(CCNC(=O)C[C@@H]2CC[C@H]3[C@@H](COC[C@@H](O)CN3C(=O)Nc3ccccc3)O2)c1 | · | – | · | · | –
C[C@H](CO)N1C[C@H](C)[C@@H](CN(C)S(=O)(=O)c2ccc(F)cc2)OCCCC[C@H](C)Oc2ccc(NC(=O)Cc3ccccc3)cc2C1=O | · | – | · | · | –
Cc1ccc(S(=O)(=O)c2nc(Nc3nccs3)sc2Cl)cc1 | 52 | · | – | – | ·
Cc1cccc(C(=O)Nc2ccc3c(c2)nc(C)n3C)c1 | – | – | 59.2 | – | –
COc1ccc2c3c(n(C)c2c1)[C@H](CO)N(Cc1cccc(F)c1)CC31CCN(C)CC1 | · | – | · | · | –
O=C(CSc1nnc(-c2ccccc2)o1)c1ccc2c(c1)OCCO2 | 59 | · | – | – | ·
COc1ccc(C=C2c3ccccc3C(=O)c3ccccc32)c(OC)c1 | – | 52 | – | – | –
CCCNC(=O)C[C@@H]1CC[C@@H]2[C@H](COc3ccc(NC(=O)Nc4cccc(C)c4)cc3C(=O)N2C)O1 | · | – | · | · | –
Cc1[nH]c(-c2ccc(F)cc2)cc1C(=O)N1CCN(c2ccc(Cl)cc2)CC1 | – | – | 89 | – | –
Cc1cc(C(=O)Nc2cnc3ccccc3c2)ccc1[N+](=O)[O-] | – | – | – | – | –
O=C(O)c1ccc(NC2=C/C(=N/S(=O)(=O)c3cccs3)c3ccccc3C2=O)cc1 | 59.6 | – | 98.2 | – | ?
CC(C)N1CCN(c2ccc(OC[C@H]3CO[C@](Cn4cncn4)(c4ccc(Cl)cc4Cl)O3)cc2)CC1 | – | – | – | 56 | –
CCNC(=O)[C@@H]1[C@@H](CO)[C@@H]2Cn3c(ccc(C4=CCCC4)c3=O)[C@H]1N2Cc1cccnc1 | · | – | · | · | –
COc1ccc(NC(=O)CCS(=O)(=O)c2ccccc2Cl)cc1S(=O)(=O)Nc1ccc(Cl)cc1 | – | 57 | – | – | –
CC1=C(C(=O)Nc2ccccc2)C(c2ccco2)C(C#N)=C(SCC(=O)OC(C)C)N1 (configuration not stated) | – | · | 59.3 | – | ·
SMILES | TROY NFkB inh | EWS-Fli block | TWEAK-Fn14 inh | LMP1 NFkB inh | LGR2 inh
O=C(C1CC(c2ccc(F)cc2)=NO1)N1CCCc2ccccc21 (configuration not stated) | – | · | – | – | ·
C[C@@H]1CN([C@H](C)CO)S(=O)(=O)c2ccc(-c3ccc(F)cc3)cc2O[C@@H]1CN(C)CC1CC1 | · | – | · | · | –
Cc1ccc(N2C(=O)c3ccccc3C2Nc2cccnc2)nc1 (configuration not stated) | – | – | – | 81.4 | –
O=S(=O)(N[C@@H]1CC[C@@H](CCn2cc(-c3cccc(F)c3)nn2)O[C@H]1CO)c1ccc(F)cc1 | · | – | · | · | –
O=C(NC(Cc1c[nH]c2ccccc12)C(=O)N/N=C/c1ccc(Cl)cc1)c1cccs1 (configuration not stated) | – | – | 53 | – | –
COc1ccc2[nH]c3c(c2c1)CCN1C(=O)C(CC(=O)NCCc2ccccn2)C[C@H](C(=O)N2CCCCC2)[C@@]31CCc1ccccc1 (some centres not stated) | – | – | – | – | –
COC(=O)C(C(=O)OC)C(CC(=O)c1ccc(C)cc1)c1cc(OC)c(OC)c(OC)c1 (configuration not stated) | – | – | – | – | –
CCN(CC)CCC(=O)N1C/C(=C/c2ccccc2)C(=O)/C(=C\c2ccccc2)C1 | 63 | 82 | 107 | ? | 92
COc1ccc(NC(=O)N(C)C[C@H]2OCCCC[C@H](C)Oc3ccc(NC(=O)c4ccccc4)cc3C(=O)N([C@H](C)CO)C[C@H]2C)cc1 | · | – | · | · | –
